The structures appear in SMILES notation. Hit rate of the full screen: of about 65,000 compounds, about 2,100 (3.2%) showed an effect of 50% or more. The median lay at about -52%. The sample holds strong results, similar compounds and a random draw of the others, so the mix is not that of the screen.

The test system of the test is Plasmodium falciparum. The experiment in a line: Screen against P. falciparum Asexual Blood Stage (ABS), at 5uM. The settings on record: tested at 5 uM. It is filed as functional, Dd2.
`Cn1cc(NS(=O)(=O)c2ccc3c(c2)CCCC3)ccc1=O`: the INHIBITION was -133%.

Regarding `CN(C)c1ncc(I)c(C2CCCCN2S(C)(=O)=O)n1` (stereo not given), the INHIBITION was -17.7%.

Regarding `CN(C)C(=O)c1ccc(C2CCCN2C(=O)c2cccc3c2OCC3)s1` (stereo not given), the INHIBITION amounted to -53.8%.

In the case of `CCC(C)NC(=O)NCCC(=O)N1CCN(c2ccccn2)CC1` (stereo not given), the INHIBITION is -15.2%.

Take `O=C(CCN1CCOCC1)NC1CCCN(CC2CCCCC2)C1` (stereo not given): the INHIBITION is recorded as -80.2%.

For the compound `COCCN1CCC2(CC1)CC(NC(=O)CC1CC1)c1ccccc1O2` (stereo not given), the INHIBITION is reported as -92.9%.

As for `COc1cccc(-c2cc(NCC(=O)O)nc3[nH]ccc23)n1`, the INHIBITION is -47%.

Turning to `Cc1noc(C(C)C)c1C(=O)NCCCN1CCCC1`, the INHIBITION is reported as -39.2%.

Take `NC(=O)CCNC(=O)NCC1(c2ccccc2Cl)CCC1`: the INHIBITION is given as -18.5%.

Turning to `CC(c1ccc(Cl)cc1)N1CCN(CCS(C)(=O)=O)CC1` (stereo not given), the INHIBITION was -38.8%.

As for `Cc1cc(-c2cccnc2)nc(C2CCCN2S(C)(=O)=O)n1` (stereo not given), the INHIBITION was -29.8%.

On to `COc1cccc(CCC(=O)N2CCC[C@@H](N)[C@@H]2c2ccccc2F)c1`, for which the INHIBITION stood at 68%.

With `CCOCC(=O)N1CCC(C2CCN(Cc3ccc(Cl)cc3)C2)CC1` (stereo not given), the INHIBITION is given as 0.245%.

As to `CN(CC(=O)NCC1CCCO1)Cc1nc2c(s1)CCCC2` (stereo not given), the INHIBITION is listed as -39.8%.

On to `CN(C)C[C@@H]1CCC[C@@H]2CN(c3nccc(C(F)(F)F)n3)C[C@@H]21`, for which the INHIBITION was determined as 64.8%.

As for `CCCn1ncc(-c2ccnc(NC3CCSC3)n2)c1C` (stereo not given), the INHIBITION is -10.1%.

Consider `O=c1[nH]ccc2cc(-c3cc(O)cc(CCC4CCCCN4)c3)ccc12` (stereo not given), for which the INHIBITION was -57.5%.

Consider `Cc1n[nH]cc1CNCc1cccc(OCC(F)(F)F)c1`, for which the INHIBITION is 57.9%.

On to `C[C@@H]1CN(CCC(=O)N(C)Cc2ccccc2)CC[C@@]1(O)C1CCC1`, for which the INHIBITION is given as 22.8%.

On to `O=C(c1cccnc1SCc1ccccc1)N1CCOCC1`, for which the INHIBITION is recorded as -36.4%.

Regarding `O=C(NCc1ccccc1Cl)c1[nH]nc2c1CS(=O)(=O)CC2`, the INHIBITION is -148%.

For the compound `c1ccc(CN2CCc3ncnc(-c4cccnc4)c3CC2)nc1`, the INHIBITION amounted to -71.1%.

Take `CSCCN1CCC(NC(=O)c2cccc(C3CCCNC3)c2)CC1` (stereo not given): the INHIBITION was determined as -131%.

Take `N[C@@H]1c2ccccc2C2(CCN(c3ncccc3C(F)(F)F)CC2)[C@H]1O`: the INHIBITION was -6.42%.

For the compound `COCCO[C@@H]1CCN(Cc2csc(C)n2)[C@H]1Cc1ccccc1`, the INHIBITION worked out at 65.8%.

On to `Cc1ccc(-c2c(C(=O)NC3CCN(C)CC3)csc2C)cc1`, for which the INHIBITION is recorded as 61.9%.

Regarding `COc1ccccc1N1CCC(CNCc2cccc(C#N)c2)C1` (stereo not given), the INHIBITION is 3.2%.

As to `CC1CCCN(C(=O)c2ccc(N(C)Cc3cnn(C)c3)nc2)C1` (stereo not given), the INHIBITION is listed as -222%.

In the case of `Cc1cc(C)c2nc(CN3CCCC(c4cc[nH]n4)C3)cc(O)c2c1` (stereo not given), the INHIBITION stood at 54.4%.

As to `CCNC(=O)COc1cc(CC)c2c(C)nn(-c3ccc(C)cc3)c2n1`, the INHIBITION is on record as -21.1%.

For the compound `Cc1nc(COc2ccc(OC3CCCCNC3=O)cc2)oc1C` (stereo not given), the INHIBITION is reported as -151%.

In the case of `COc1ccc2[nH]nc(CN3CCC(C(C)N4CCCC4)CC3)c2c1` (stereo not given), the INHIBITION was 38.8%.

In the case of `Cc1ncsc1C(=O)N1CCC(O)(Cn2c(C)cc3ccncc32)CC1`, the INHIBITION is recorded as -64.6%.

Consider `CC1=N[C@@]2(CC[C@@H]3CN(Cc4cccc(Cl)c4)C[C@@H]32)C(=O)N1CC1CC1`, for which the INHIBITION came out at 67.2%.

Regarding `O=C(c1ccco1)N1CCC12CCN(c1ncc(F)cn1)CC2`, the INHIBITION is reported as -79.7%.

On to `Cc1noc(C)c1C(=O)N1CCCC(c2c(C)c(=O)nc3n2CCC3)C1` (stereo not given), for which the INHIBITION is given as -105%.

With `CCS(=O)(=O)NC(CCSC)C(=O)Nc1cc(F)ccc1C` (stereo not given), the INHIBITION is -26.6%.

In the case of `Cc1nn(C)c(N2CCOCC2)c1CNCc1ccnn1C`, the INHIBITION was -222%.

Take `CC1CCC(NCCNC(=O)c2cccs2)CC1` (stereo not given): the INHIBITION is on record as 63.7%.

With `O=C(CCc1ccc(-n2cnnn2)cc1)Nc1ccncc1`, the INHIBITION is given as -12.1%.

As for `Cn1cc(CN2CCOC(c3cccc(-c4cncnc4)n3)C2)cn1` (stereo not given), the INHIBITION is on record as -54.2%.

Take `COc1ccc(CN2CCCC(N3CCCC3)C2)cc1Cn1cncn1` (stereo not given): the INHIBITION is -34.2%.

With `Cc1nc(CN2CC[C@H](OCC3CC3)[C@@H]2Cc2cccnc2)cs1`, the INHIBITION came to 60.4%.

Turning to `Cc1cccnc1C(Cc1ccsc1)NC(=O)Cn1cccnc1=O` (stereo not given), the INHIBITION is 4.78%.

For the compound `COc1cc(CNCC2CNc3ccnn3C2)ccn1` (stereo not given), the INHIBITION was -129%.

As to `Cc1cc(-c2c[nH]nc2C2CCCCN2C(=O)c2ccccc2)on1` (stereo not given), the INHIBITION is listed as -6.99%.

As to `CCn1cc2c(n1)CN(Cc1cnn(C)c1)CC2COCC1CC1` (stereo not given), the INHIBITION amounted to -28.3%.

As for `c1cn(Cc2ccc(N3CCCN(C4CCCC4)CC3)nc2)cn1`, the INHIBITION is reported as -80%.

Regarding `Cc1csc(CN2CC[C@H]3O[C@H](C(=O)Nc4cccnc4)CC[C@H]32)n1`, the INHIBITION was -18.1%.

Turning to `COCCN(C)C[C@@H]1CN(C(=O)c2ccc(=O)n(C)c2)C[C@@H]1CO`, the INHIBITION is on record as -237%.

Turning to `CCS(=O)(=O)N1Cc2ccccc2CC1C(=O)OCc1cc(C)no1` (stereo not given), the INHIBITION is given as -132%.

Regarding `Cc1nc(CCCNC(=O)Nc2cc(F)cc(F)c2)n[nH]1`, the INHIBITION is 0.825%.

In the case of `COCCNc1ccc(-c2noc([C@@H]3CCCN3)n2)cn1`, the INHIBITION is recorded as 39.8%.

As to `Cn1nc(CN2CCCC2)c2c1CN(c1cnccn1)CC2`, the INHIBITION is -56%.

Turning to `Cn1cnc2c(N3CCCC3)nc(C3CCNCC3)cc21`, the INHIBITION is on record as -31.4%.

With `O=C(CCCc1cccs1)N1CCC(N2CCNC2=O)CC1`, the INHIBITION is recorded as -185%.

In the case of `Cc1ccc(S(=O)(=O)N2CCC(S(C)(=O)=O)CC2)cc1C`, the INHIBITION was -1.8%.

Take `N#Cc1cccc(NC(=O)C2CCCN2c2nccs2)c1` (stereo not given): the INHIBITION is listed as 58.1%.

Take `CNc1nc2cn(C3CCCC3)c(=O)c-2c[nH]1`: the INHIBITION was -45.905%.

On to `COc1ccc(-c2csc3c2c(N)nc(=O)n3CCN(C)C)cc1`, for which the INHIBITION is on record as -27.7%.

As to `O=C(NC1CCCN(CCCc2ccccc2)C1)c1ccc(Cl)s1` (stereo not given), the INHIBITION was 60.9%.

On to `NCCSc1nccc(-c2cnc(C3CC3)nc2-c2ccco2)n1`, for which the INHIBITION worked out at -39.7%.

Regarding `CCc1nnc2n1CCN(Cc1cccc3c1OCCO3)C2`, the INHIBITION was 43.7%.

Take `N[C@@H]1CCCN(C(=O)Cc2c[nH]c3ccccc23)[C@H]1c1ccccc1F`: the INHIBITION is on record as 65.8%.

`CCN(CC)CC1CN(Cc2ccco2)Cc2nccn2C1` (stereo not given): the INHIBITION was -52.4%.

On to `CCO[C@H]1C[C@@H](O)C12CCN(C1CCN(c3ccccc3C)CC1)CC2`, for which the INHIBITION is listed as 10.7%.

Consider `Cc1ccc(NC2CCN(C(=O)Cn3nc(C)cc3C)CC2)nn1`, for which the INHIBITION is -1.51%.

Regarding `Cc1ccc(CN2CC[C@@H](O)[C@@H]2Cc2cnn(C)c2)o1`, the INHIBITION was -75.8%.

As to `Cc1cc(NC(=O)NC(C)CN2CCN(c3ccccc3)CC2)on1` (stereo not given), the INHIBITION worked out at 59.6%.

Regarding `CC(C)c1noc(CCC(=O)N2CCSCC2)n1`, the INHIBITION is recorded as -159%.

The values are drawn from ChEMBL document CHEMBL4513216, “Probing the Open Global Health Chemical Diversity Library for Multistage-Active Starting Points for Next-Generation Antimalarials” (ACS Infect Dis, 2020).
